Inconclusive results are not listed. Active and inactive are the calls of the source. Rule for the calls: active = hit-call score of the fitted dose curve at least 0.9, where 1 is the maximum; inconclusive = response in the unintended direction; inactive = score below 0.9.
Target: Retinoic acid receptor RXR-alpha (Homo sapiens) (UniProt P19793)
Assay: ATG_RXRa_TRANS: Attagene TRANS-FACTORIAL HepG2 Assay for human Retinoid X Receptor alpha (RXRa) (AID 2283012)
Description: ATG_TRANS is a cell-based, multiplexed-readout assay that uses HepG2, a human liver cell line, with measurements taken at 24 hours after chemical dosing in a 24-well plate.ATG_RXRa_TRANS is one of 30 assay component(s) measured or calculated from the ATG_TRANS assay. It is designed to make measurements of mRNA induction, a form of inducible reporter, as detected with fluorescence intensity signals by Reverse transcription polymerase chain reaction (RT-PCR) and Capillary electrophoresis technology.Data from the assay component ATG_RXRa_TRANS was analyzed into 1 assay endpoint. This assay endpoint, ATG_RXRa_TRANS, was analyzed in the positive analysis fitting direction relative to DMSO as the negative control and baseline of activity. Using a type of inducible reporter, measures of mRNA for gain-of-signal activity can be used to understand the reporter gene at the transcription factor-level as they relate to the gene RXRA. Furthermore, this assay endpoint can be referred to as a primary readout, because this assay has produced multiple assay endpoints where this one serves a reporter gene function. To generalize the intended target to other relatable targets, this assay endpoint is annotated to the nuclear receptor intended target family, where the subfamily is non-steroidal.
Human liver HepG2 cells are transiently transfected with multiple reporter transcription units (MRTUs) in 6-well plates using FuGene 6 reagent (Roche; 3 ml FuGene/1 mg DNA). The MRTU constructs are regulated by a cis-regulating element (promoter). […] A major difference between the CIS and TRANS system is that in CIS activities of endogenous TFs are measured, whereas the TRANS assay evaluates changes in activities of exogenous, chimeric NR-Gal4 proteins. […] At the end of 24 hour incubation, total RNA was isolated using TriZol reagent (Invitrogen). The isolated RNA is then reverse-transcribed using oligo(dT) primer and Mo-MLV reverse transcriptase (Invitrogen) with DNAse I (Ambion) treatment for 30 min. The one-tenth of the produced cDNA was amplified by PCR using Taq DNA polymerase (Invitrogen) and two reporter sequence-specific primers. The PCR products were fluorescently labeled by primer extension with 6-arboxyfluorescein (6-FAM) 5'-labeled reporter sequence-specific primer (2 min at 95 C, 20 s at 68 C and 10 min at 72 C) and these products were digested with 5U of HpaI (New England Biolabs) for 2h at 37 C. The fragments were purified using Qiaquick PCR columns (Qiagen), analyzed on an ABI 3130xL genetic analyzer (Applied Biosystems) with peak positions identified by using a set of X-rhodamine (ROX)-labeled MapMarker1000 molecular weight standards (BioVentures). The raw capillary electrophoresis data was processed using Attagraph software (Attagene).

Retinoic acid receptor RXR-alpha (Homo sapiens), sequence (P19793 whole entry, looked up): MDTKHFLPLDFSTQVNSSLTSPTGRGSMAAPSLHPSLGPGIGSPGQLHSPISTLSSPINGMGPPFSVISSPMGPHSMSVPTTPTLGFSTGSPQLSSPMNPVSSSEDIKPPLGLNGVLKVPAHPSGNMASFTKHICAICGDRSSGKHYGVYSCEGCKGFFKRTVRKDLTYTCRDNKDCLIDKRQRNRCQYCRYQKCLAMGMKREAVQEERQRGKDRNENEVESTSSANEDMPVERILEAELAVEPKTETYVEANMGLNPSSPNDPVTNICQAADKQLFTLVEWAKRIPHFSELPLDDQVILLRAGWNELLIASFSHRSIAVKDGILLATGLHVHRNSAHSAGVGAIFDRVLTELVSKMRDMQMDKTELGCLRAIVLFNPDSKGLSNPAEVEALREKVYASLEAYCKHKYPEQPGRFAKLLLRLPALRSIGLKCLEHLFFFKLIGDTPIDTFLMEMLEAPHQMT

outcome, inactive:
CCCCc1ccc(N)cc1
O=S(=O)(O)c1cccc2c(S(=O)(=O)O)cccc12
Cc1ccc2ccccc2n1
CCCCCCCCC=O
C=C(C)C1CCC(C)CC1O (stereo not given)
CCC(C)(O)CCC=C(C)C (stereo not given)
CCOC(=S)SSC(=S)OCC
CC(=O)OCCOC(C)=O
CCOc1ccccc1OCC
Clc1ccc(Cl)c(Cl)c1Cl
CC1(C)[C@@H]2CC[C@@]1(C)[C@H](O)C2
CC(C)(C#N)c1cc(Cn2cncn2)cc(C(C)(C)C#N)c1
COc1cc(C=O)ccc1OC(=O)C(C)C
C=C(C)C(=O)O
O=[N+]([O-])c1ccc(Nc2ccc(Nc3ccccc3)c(S(=O)(=O)O)c2)c([N+](=O)[O-])c1
Nc1cc([N+](=O)[O-])ccc1Cl
Cc1ccc(O)c(C(C)(C)C)c1
CN1[C@@H]2CC(OC(=O)[C@H](CO)c3ccccc3)C[C@H]1[C@@H]1O[C@@H]12 (stereo not given in full)
Clc1cccc(Cl)n1
CC(C)(C)NC(N)=O
C=C[Si](OCC)(OCC)OCC
Nc1cc([N+](=O)[O-])ccc1O
CCCCCCCCCC=O
CC(CN1c2ccccc2Sc2ccccc21)N(C)C (stereo not given)
CCCCCC=CCC(=O)OC
C[C@H]1C[C@@H]2[C@H]([C@@H](O)C[C@@]3(C)[C@H]2CC[C@]3(O)C(=O)CO)[C@@]2(C)C=CC(=O)C=C12
C=C(C)C(=O)Nc1ccc(Cl)c(Cl)c1
O=C(O)CCCCCCCC(=O)O
N#Cc1ccccc1
O=C(O)c1snc(Cl)c1Cl
C=C(C)C(=O)O[C@H]1C[C@@H]2CC[C@@]1(C)C2(C)C
NCCNCCN
CC(CCO)CCc1ccccc1 (stereo not given)
C=C(C)C(=O)OCc1ccccc1
CC1COc2ccccc2N1C(=O)C(Cl)Cl (stereo not given)
O=C(O)CCSCCC(=O)O
O=C(Nc1ccccc1)c1cc([N+](=O)[O-])ccc1Cl
CC(C)=CCC/C(C)=C/COC=O
NCCCCCCN
Nc1ccc(F)c([N+](=O)[O-])c1
